This passage reports outcome results from PubChem BioAssay AID2284371 (EPA ToxCast).

Inconclusive results are not listed. The source made the active and inactive calls. Rule for the calls: active = hit-call score of the fitted dose curve at least 0.9, where 1 is the maximum; inconclusive = response in the unintended direction; inactive = score below 0.9.

This assay in a line: ATG_M_61_EcoTox2: Attagene TRANS-FACTORIAL EcoTox-2 HepG2 Assay for M61 Transcription Factor (Internal Marker). The method, then:
ATG_EcoTox2 is a cell-based, multiplexed assay created by modifying the existing Attagene TRANS-FACTORIAL system to include a panel of nuclear receptors from some or all the following species: human (Homo sapiens), african clawed frog (Xenopus laevis), rainbow trout (Oncorhynchus mykiss), japanese medaka (Oryzias latipes), and zebrafish (Danio rerio). The ECOTOX2-FACTORIAL format uses HepG2, a human liver cell line, with measurements taken at 24 hours after chemical dosing in a 24-well plate. ATG_M_61_EcoTox2 is one of 29 assay components calculated in the ATG_EcoTox2 assay. It is designed to make measurements of mRNA induction, a form of inducible reporter, as detected with fluorescence intensity signals by Reverse transcription polymerase chain reaction (RT-PCR) and Capillary electrophoresis technology.The assay endpoint ATG_M_61_EcoTox2 was analyzed in the positive analysis fitting direction relative to DMSO as the negative control and baseline of activity. Using a type of inducible reporter, measures of mRNA for gain-of-signal activity can be used to understand the background control at the transcription factor-level as they relate to the gene. Furthermore, this assay endpoint can be referred to as a secondary readout, because this assay has produced multiple assay endpoints where this one serves a background control function. To generalize the intended target to other relatable targets, this assay endpoint is annotated to the background measurement intended target family, where the subfamily is internal marker.
Human liver HepG2 cells are transiently transfected with multiple reporter transcription units (MRTUs) in 6-well plates using FuGene 6 reagent (Roche; 3 ml FuGene/1 mg DNA). The MRTU constructs are regulated by a cis-regulating element (promoter). Each RTU expresses a GAL4-UAS that regulates the transcription of a nearby target reporter gene sequence. A major difference between the CIS and TRANS system is that in CIS activities of endogenous TFs are measured, whereas the TRANS assay evaluates changes in activities of exogenous, chimeric NR-Gal4 proteins. […] At the end of 24 hour incubation, total RNA was isolated using TriZol reagent (Invitrogen). The isolated RNA is then reverse-transcribed using oligo(dT) primer and Mo-MLV reverse transcriptase (Invitrogen) with DNAse I (Ambion) treatment for 30 min. The one-tenth of the produced cDNA was amplified by PCR using Taq DNA polymerase (Invitrogen) and two reporter sequence-specific primers. […] The fragments were purified using Qiaquick PCR columns (Qiagen), analyzed on an ABI 3130xL genetic analyzer (Applied Biosystems) with peak positions identified by using a set of X-rhodamine (ROX)-labeled MapMarker1000 molecular weight standards (BioVentures). […]
Consider `O=P(Oc1ccccc1)(Oc1ccccc1)Oc1ccccc1`, for which the outcome was inactive. On to `O=C(O)C(F)(F)C(F)(F)C(F)(F)C(F)(F)C(F)(F)C(F)(F)C(F)(F)F`, for which the call was inactive. `O=S(=O)(O)C(F)(F)C(F)(F)C(F)(F)C(F)(F)C(F)(F)C(F)(F)F`: the result was inactive. As to `CCCCOCN(C(=O)CCl)c1c(CC)cccc1CC`, the result was inactive.
